For experiment [1], the target named is Albumin (Bos taurus) (UniProt P02769). Description: compounds binding labelled BSA control protein – biochemical, small-molecule microarray, Alexa647 label, 635/667 nm fluorescence, artefact control for SMM control protein annotation, profiling panel (AID 1118).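 Further: score merges 667 nm emission intensity and signal-to-noise per printed compound spot.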 Particulars: BSA-A647 binding, fluorescence 635 nm, higher = more signal.
Experiment [2] is described as follows: probe aXIP binding to arrayed compounds – biochemical, NeuroSMM set, 635/667 nm fluorescence, primary screen (AID 1119).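 Further: probe is the protein aXip251-270 applied at 1 µg/mL to compound-printed slides; binding of probe to printed compounds measured as 667 nm fluorescence plus signal to noise.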 The note with it: small-molecule microarray, higher = more signal, called active from +8 up or from −8 down.
The nature of experiment [3]: probe aNOTCH3 binding on compound microarray – biochemical, small-molecule microarray, 635/667 nm fluorescence, primary screen (AID 1120).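 Further: probe is a biotin-tagged antibody raised against NOTCH3 rather than NOTCH3 protein; score merges spot fluorescence near 667 nm with spot signal to noise.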 Particulars: higher = more signal.
Experiment [4] can be described thus: probe aNOTCH2 binding on compound microarray – biochemical, small-molecule microarray, 635/667 nm fluorescence, primary screen (AID 1121).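 Further: score merges feature fluorescence read at 667 nm with its signal to noise.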 The note with it: higher = more signal.
Experiment [5] deals with Carbonic anhydrase 2 (Homo sapiens) (UniProt P00918). Description: compounds binding carbonic anhydrase 2 – biochemical, small-molecule microarray, Alexa647-labelled CAII, profiling panel (AID 1122). The note with it: CAII-A647 binding fluorescence, higher = more signal.
The nature of experiment [6]: COS7 lysate on small-molecule microarray, probe aHis, 635 nm (AID 1123).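 Further: z-score combines 667nm fluorescence intensity with signal-to-noise per printed compound spot.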 Particulars: COS7 cell lysate, fluorescence, higher = more signal.
The nature of experiment [7]: probe aLAP1 signal on lysate-treated microarray – cell lysate, small-molecule microarray, COS7 lysate, primary screen (AID 1124).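 Further: lysate comes from COS7 cells expressing LAP1 and is applied at 0.3 µg/mL; score merges spot fluorescence near 667 nm with signal-to-noise over triplicate slides.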 Particulars: probe aLAP1, fluorescence, higher = more signal.
The test system of experiment [8] is Sam68 (KHDRBS1). Description: compounds binding KHDRBS1 protein – biochemical, small-molecule microarray, 635 nm fluorescence, primary screen (AID 1125).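 Further: score merges 667 nm channel intensity with signal to noise over triplicate slides.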 The note with it: higher = more signal.
Experiment [9] concerns Chordin-like protein 2 (CHRDL2). Description: compounds binding chordin-like 2 – biochemical, small-molecule microarray, 635 nm fluorescence, primary screen (AID 1126).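 Further: printed compound slides probed with Chrdl2 protein at 4 µg/mL for 1 h at 4 C; score merges 667 nm emission intensity with signal to noise over three replicate slides.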 Particulars: fluorescence 635 nm, higher = more signal.
For experiment [10], the target named is Concanavalin-A (Canavalia ensiformis) (UniProt P02866). Description: compounds binding concanavalin A lectin – biochemical, small-molecule microarray, Alexa647 label, 635 nm, artefact control for SMM control protein annotation, primary screen (AID 1127).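 Further: z combines 667 nm emission intensity with signal-to-noise across three replicate slides.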 Particulars: ConA-A647 binding fluorescence, higher = more signal.

Drawing on PubChem BioAssay, this text covers composite z-score and composite Z-score for 15 compounds.

Molecules are shown by their SMILES. Calls of active or inactive are those of the source.

Sequence of Albumin (Bos taurus) (P02769 whole entry, looked up): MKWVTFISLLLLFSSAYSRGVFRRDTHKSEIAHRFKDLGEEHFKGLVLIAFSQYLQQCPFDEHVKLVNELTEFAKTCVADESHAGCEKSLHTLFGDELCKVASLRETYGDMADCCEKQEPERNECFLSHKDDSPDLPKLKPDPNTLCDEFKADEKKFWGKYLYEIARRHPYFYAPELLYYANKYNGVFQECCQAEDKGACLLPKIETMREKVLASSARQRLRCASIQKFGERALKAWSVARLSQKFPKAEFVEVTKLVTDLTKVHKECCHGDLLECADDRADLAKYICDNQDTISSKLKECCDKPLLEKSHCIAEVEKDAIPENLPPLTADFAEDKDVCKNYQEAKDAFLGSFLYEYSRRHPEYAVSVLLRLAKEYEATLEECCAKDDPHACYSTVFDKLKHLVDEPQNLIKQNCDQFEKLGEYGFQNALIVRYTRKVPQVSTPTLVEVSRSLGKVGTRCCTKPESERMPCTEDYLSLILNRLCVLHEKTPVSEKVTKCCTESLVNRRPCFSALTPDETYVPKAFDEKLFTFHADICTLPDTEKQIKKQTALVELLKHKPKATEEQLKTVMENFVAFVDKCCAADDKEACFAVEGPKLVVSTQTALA
Sequence of Concanavalin-A (Canavalia ensiformis) (P02866 whole entry, looked up): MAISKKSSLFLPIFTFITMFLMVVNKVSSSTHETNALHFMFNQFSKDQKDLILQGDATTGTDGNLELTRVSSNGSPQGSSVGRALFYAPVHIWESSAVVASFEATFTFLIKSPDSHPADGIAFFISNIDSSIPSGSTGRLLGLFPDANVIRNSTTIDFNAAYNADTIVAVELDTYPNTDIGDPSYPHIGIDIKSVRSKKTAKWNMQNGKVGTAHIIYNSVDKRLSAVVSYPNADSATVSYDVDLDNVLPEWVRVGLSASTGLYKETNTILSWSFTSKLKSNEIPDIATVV

As to `CC(=O)OC[C@H]1O[C@H](C#Cc2ccccc2)C=C[C@@H]1OC(C)=O`, the composite z-score is 0.243 in [1]; -0.0328 in experiment [3]; -0.136 in experiment [4]; 0.0239 in [5]; 0.214 in experiment [6]; 0.17 in experiment [7]. Also, the composite z-score in [8] was 0.182; in [9] it was 0.965; in [10], -0.0189. Also, the composite Z-score in experiment [2] was -0.005 (inactive).
For the compound `CCOC(=O)[C@H](CC(C)C)NC(=O)CCC1CC(OC(=O)NCCc2ccc(F)cc2)CC2(CCCC(COC(=O)NCC3CCCCC3)O2)O1` (stereo not given in full), the composite z-score in experiment [1] is 0.424; in experiment [3], 0.119; in experiment [4] it was -0.203; in experiment [5] it was 0.255; in [6], 2.11; in experiment [7], 0.0165. Moreover, the composite z-score in [8] was 0.986; in experiment [9] it was 0.618; in experiment [10] it was 1.07. In addition, the composite Z-score in experiment [2] was 0.2 (inactive).
`C#CCCCON=C1C[C@@H](O)[C@@H](O)[C@@H]2[C@@H]3C(=O)N(c4ccc(F)cc4F)C(=O)[C@@H]3CC[C@@H]12`: the composite z-score in [1] is 0.373; in [3], -0.113; in experiment [4], -0.0569; in experiment [5], -0.15; in experiment [6] it was -0.366; in experiment [7] it was 0.202. For the same compound, the composite z-score amounted to 0.428 in [8], 0.217 in [9] and 0.505 in [10]. In addition, the composite Z-score in [2] was -0.302 (inactive).
For `CC(C)CON=C1C[C@@H](O)[C@@H](O)[C@@H]2[C@@H]3C(=O)N(C4CCCCC4)C(=O)[C@@H]3CC[C@H]12`, the composite z-score in [1] was 0.536; in experiment [3], 0.0021; in [4] it was -0.125; in experiment [5], 0.445; in experiment [6], 0.84; in experiment [7], 0.606. Further, the composite z-score in experiment [8] is 1.3; in experiment [9], 0.25; in [10], 1.11. In [2], the composite Z-score is -0.409 (inactive).
As for `CCOC(=O)NN=C1C[C@@H](O)[C@@H](O)[C@@H]2[C@@H]3C(=O)N(c4cccc(Oc5ccccc5)c4)C(=O)[C@@H]3CC[C@@H]12`, the composite z-score is 0.736 in experiment [1]; -0.152 in experiment [3]; -0.167 in experiment [4]; 0.58 in [5]; 0.263 in experiment [6]; 0.142 in experiment [7]. Further, the composite z-score was -0.114 in experiment [8], -0.0646 in [9] and -0.245 in experiment [10]. The composite Z-score in experiment [2] is -0.147 (inactive).
On to `O=C1CCCC(C2=CCCCC2=O)C1` (stereo not given), for which the composite z-score was -0.599 in experiment [1]; 0.152 in experiment [3]; -0.112 in experiment [4]; -0.139 in [5]; 0.0016 in experiment [6]; 0.0781 in [7]. Also, the results for the composite z-score in experiment [8], in experiment [9] and in [10] were -0.532, 1.06 and -0.719, respectively. Further, in experiment [2], the composite Z-score was 0.675 (inactive).
For the compound `C=CC1=C[C@H](O)[C@@H]2O[C@@H]2C12OCCCO2`, the composite z-score in experiment [1] is -0.728; in experiment [3], -0.131; in experiment [4], -0.0878; in experiment [5], 0.0206; in experiment [6], -0.281; in experiment [7], -0.115. The figures for the composite z-score in experiment [8], in experiment [9] and in [10] were 0.372, 0.202 and 0.337, respectively. The composite Z-score in experiment [2] is -0.174 (inactive).
In the case of `C=CC[C@@H]1C=C[C@H](ON=C[C@@H](C)[C@H](OCc2ccccc2)C(C)C)[C@@H](CO)O1`, the composite z-score in experiment [1] was 0.744; in experiment [3], -0.276; in experiment [4] it was -0.221; in experiment [5], -0.115; in [6] it was 0.502; in experiment [7], 0.103. Also, the composite z-score in experiment [8] was 0.0186; in experiment [9] it was 0.157; in experiment [10], -0.817. Further, in experiment [2], the composite Z-score is -0.315 (inactive).
Regarding `COC(=O)CC=C[C@@H](C)[C@@H](C=NOCC[C@@H]1C=C[C@H](OC(C)=O)[C@@H](COC(C)=O)O1)NS(=O)(=O)c1ccc(C)cc1`, the composite z-score in experiment [1] is -0.361; in experiment [3], 0.132; in [4] it was -0.0938; in experiment [5], -0.297; in experiment [6], -0.309; in experiment [7], 0.195. Moreover, the composite z-score in [8] was 0.854; in experiment [9], 0.687; in [10], -2.79. In addition, the composite Z-score in [2] was 0.366 (inactive).
In the case of `COC(=O)CC=C[C@@H](C)[C@@H](C=NOCC[C@@H]1C=C[C@H](OC(C)=O)[C@@H](COC(C)=O)O1)OC`, the composite z-score in experiment [1] is -0.395; in experiment [3], -0.0006; in [4], -0.115; in experiment [5] it was -0.0197; in experiment [6], 0.849; in experiment [7], -0.0402. Moreover, the composite z-score in [8] was 0.411; in [9], 0.432; in [10] it was -0.319. Moreover, in experiment [2], the composite Z-score was 0.181 (inactive).
Turning to `COC(=O)CC=C[C@@H](C)[C@@H]1C=C[C@H](O)[C@@H](CO)O1`, the composite z-score is 0.0642 in experiment [1]; -0.364 in experiment [3]; -0.0717 in [4]; -0.184 in experiment [5]; 0.189 in experiment [6]; -0.171 in [7]. In addition, the composite z-score was -0.111 in experiment [8], 0.951 in [9] and -0.379 in experiment [10]. Further, the composite Z-score in [2] was 0.0543 (inactive).
Turning to `CO[C@H]1COC(=O)CCC[C@@H](C)[C@H](OC)COC(=O)[C@@H]2CCCN2C(=O)CC=C[C@@H]1C`, the composite z-score is -0.695 in experiment [1]; -0.0074 in experiment [3]; -0.132 in experiment [4]; -0.465 in experiment [5]; -0.776 in [6]; 0.324 in experiment [7]. Besides, the composite z-score in experiment [8] is -0.113; in experiment [9], 1.46; in experiment [10], -0.232. Moreover, in experiment [2], the composite Z-score is 0.215 (inactive).
As for `CC(C)CON=C1C[C@@H](O)[C@@H](O)[C@@H]2[C@@H]3C(=O)N(C[C@@H]4CCCO4)C(=O)[C@@H]3CC[C@@H]12`, the composite z-score in experiment [1] was 0.268; in experiment [3], -0.0967; in experiment [4] it was -0.14; in experiment [5] it was 0.165; in [6], 0.421; in experiment [7], 0.419. The composite z-score in experiment [8] was 0.12; in [9], -0.39; in experiment [10], -0.339. In addition, the composite Z-score in [2] was 0.223 (inactive).
`CC(=O)OC[C@H]1OC(ON=CC[C@@H]2C=C[C@H](OC(C)=O)[C@@H](COC(C)=O)O2)[C@H](OC(C)=O)[C@@H](OC(C)=O)[C@@H]1OC(C)=O` (stereo not given in full): the composite z-score in experiment [1] was 0.0478; in experiment [3], 0.144; in experiment [4], -0.14; in experiment [5] it was -0.451; in [6] it was -0.011; in experiment [7] it was 0.31. In addition, the composite z-score was 1.14 in [8], -0.794 in experiment [9] and 0.215 in experiment [10]. The composite Z-score in [2] is 0.359 (inactive).
Consider `O=C(NN=C1C[C@@H](O)[C@@H](O)[C@@H]2[C@@H]3C(=O)N(C4CCCCC4)C(=O)[C@@H]3CC[C@H]12)OCc1ccccc1`, for which the composite z-score in [1] came out at 0.885; in experiment [3], 0.273; in experiment [4], 0.179; in experiment [5] it was 0.0928; in experiment [6] it was 0.206; in [7], 0.947. Moreover, the composite z-score in experiment [8] is -0.337; in experiment [9] it was 0.209; in experiment [10] it was -0.465. The composite Z-score in experiment [2] was -0.229 (inactive).
